# In the library only some 3.4% were active in any assay of this set; here they are far more common.
# MITF inh: blocks human microphthalmia-associated transcription factor; 650,000 compounds, 0.91% hits; AID 1259374; inhibition, % at 2.6 µM; AlphaScreen MITF homodimerization, bead proximity signal; O75030; in the data active = inhibition above about 50%;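 note: 0% = vehicle wells with protein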
# TEAD-YAP inh: TEAD-YAP interaction inhibition. HEK-TIYL cells, TEAD-Gal4/YAP UAS-luciferase luminescence. inhibition, % at 9.12 µM. 640,000 compounds, 1.4% hits; in the data active = inhibition above about 32%;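 note: 0% = median of test compound wells and 100% = reference inhibitor wells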
# FBW7 activator: human FBW7 E3 ligase activation, primary screen; AID 1259310; normalized activity (activation), % at 26.1 µM; 650,000 compounds, 0.13% hits; AlphaScreen FBW7–phospho-cyclin E peptide binding, activator screen; in the data active = normalized activity above about 1.9%;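 note: purified mutant Fbw7 with reduced substrate affinity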
# GPR151 ag: activates the human receptor GPR151. 650,000 compounds, 1% hits. PathHunter beta-arrestin GPR151 cells, luminescence. Q8TDV0. activation, % at 11.2 µM; in the data active = activation above about 4.9%;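 note: 0% = median of compound wells and 100% = cells with positive control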
# Target sequence (Q8TDV0 whole entry, looked up): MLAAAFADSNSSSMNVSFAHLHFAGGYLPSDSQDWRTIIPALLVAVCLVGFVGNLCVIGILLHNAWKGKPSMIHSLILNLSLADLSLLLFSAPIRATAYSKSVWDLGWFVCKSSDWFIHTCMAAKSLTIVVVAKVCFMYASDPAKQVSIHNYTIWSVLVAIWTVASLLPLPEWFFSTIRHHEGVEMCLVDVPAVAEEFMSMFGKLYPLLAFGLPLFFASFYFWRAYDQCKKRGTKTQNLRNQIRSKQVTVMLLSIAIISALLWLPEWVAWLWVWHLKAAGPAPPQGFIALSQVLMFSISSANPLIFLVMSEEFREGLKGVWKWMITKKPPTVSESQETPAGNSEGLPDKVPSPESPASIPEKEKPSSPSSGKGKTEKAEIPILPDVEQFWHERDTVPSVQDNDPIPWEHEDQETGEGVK
# Numbers without * were called inactive.
SMILES,MITF inh,TEAD-YAP inh,FBW7 activator,GPR151 ag
CC(C)N(C)Cc1nnnn1CC(=O)N1CCN(c2ccccc2F)CC1,14.1,-0.6,0.1,0.7
CC(C)N(CCNC(=O)c1cccc(-c2ccc(N3CCOCC3)nc2)n1)C(C)C,-4.7,-3.3,-0.1,-0.7
CCOc1cc(C(=O)N/N=C/c2ccc(O)cc2O)cc(OCC)c1OCC,9.7,72.2*,-0.5,1.6
Cc1ccccc1-n1c(SCC(=O)Nc2ccc(C(F)(F)F)cc2)nc2[nH]ncc2c1=O,5.1,37.1*,0.7,0.8
CCOC(=O)c1[nH]c(C)c(C(=O)NCc2ccc(C)cc2)c1C,-5.2,-0.7,0.0,1.2
O=C(N/N=C/c1ccc(F)cc1)c1cc2sccc2[nH]1,17.2,48.9*,0.1,-0.7
COc1ccc(CN2CCN(C(=O)c3ccccc3F)CC2)cc1OC,41.3,6.6,0.1,0.5
CCN1CCCC1Cn1cnc2c(-c3ccc(OC)cc3)nsc2c1=O (stereo not drawn),-4.6,-6.0,0.0,1.3
C[n+]1ccccc1/C=C1\Sc2ccccc2N1CCCS(=O)(=O)O,23.5,-1.9,2.5*,-2.0
Nc1c(-c2nc(-c3ccc(Cl)cc3)no2)nnn1-c1ccc(F)cc1F,-5.5,1.8,0.0,-2.5
N/C(=N\OC(=O)c1ccc(F)cc1)c1ccc(Br)cc1,1.0,1.4,2.1*,1.0
CN(C)CCOc1cc(-c2cn[nH]c2)cc2sc(C3COc4ccccc4C3)nc12 (stereo not drawn),24.2,4.4,-0.1,-1.2
COc1ccc(C2=N/C(=C\c3cn(C(C)=O)c4ccc(Br)cc34)C(=O)O2)cc1[N+](=O)[O-],14.4,7.8,-0.1,0.2
COC(=O)c1c(NC(=S)NC(=O)/C=C\c2ccco2)sc2c1CCCCCC2,11.2,-1.9,0.1,-2.1
N=C1C(c2nc3ccccc3s2)=C(O)CN1/N=C/c1ccc(O)c(O)c1O,56.0*,-10.6,-0.1,-1.2
O=C1C(=O)N(CCN2CCOCC2)C(c2cccnc2)/C1=C(/O)c1ccc(Br)cc1 (stereo not drawn),1.6,-5.4,0.4,-0.6
COc1ccc(-n2nc3ccc(O)cc3n2)cc1,4.2,65.4*,0.0,-6.0
NC(=O)c1cnn(-c2ccnc(NC(=O)Cc3ccc4c(c3)OCO4)c2)c1,17.1,45.3*,-0.2,-1.6
COC(=O)c1nc2n(n1)C(c1cc(OC)c(OC)c(OC)c1)C=C(c1cccs1)N2 (stereo not drawn),-1.0,51.7*,-0.1,-0.3
CCOc1ccc(C2Nc3ccccc3C(=O)N2c2ccc3ccccc3c2)cc1 (stereo not drawn),1.3,73.6*,-0.1,-7.2
CC(=O)Nc1ccc(NC(=O)c2cnc(N3CCN(Cc4ccc5c(c4)OCO5)CC3)s2)cc1,7.6,42.4*,0.2,-0.8
COc1cc(OC)nc(Sc2ccccc2/C=N/O)n1,3.8,56.9*,0.3,3.2
Cc1noc(C)c1CCC(=O)N1CCC2(CC1)NC(=O)c1cccnc1N2C,13.1,2.4,0.3,-1.0
C[C@H](Cn1nnc2ccccc21)NC(=O)Cc1c[nH]c2ccccc12,1.6,6.0,0.0,-0.3
O=C(NCC1COc2ccccc2O1)c1cnc(N2CCN(c3ccccn3)CC2)c2ccccc12 (stereo not drawn),-5.6,41.2*,-0.1,0.4
SMILES,MITF inh,TEAD-YAP inh,FBW7 activator,GPR151 ag
Cc1ccc(-c2cn3c(n2)sc2cc(C)ccc23)cc1,-4.7,78.3*,1.4,-4.1
O=C(O)c1cc(-c2ccc(O)c(O)c2)nc2n[nH]c(-c3ccc(F)cc3)c12,20.2,1.4,-0.1,-0.4
COc1ccc(Br)cc1C1=N/C(=C\c2cccc([N+](=O)[O-])c2)C(=O)O1,-3.5,-12.3,-0.1,-2.8
O=[N+]([O-])c1ccc(/C=C/c2ccc(O)cc2)cc1,4.1,49.1*,0.0,-11.2
Fc1ccc(-n2cc(-c3ccccc3)c3c(SCc4ccccc4)ncnc32)cc1,12.1,5.3,0.1,3.6
Cc1ccc(NC(=O)c2ccc(F)c(S(=O)(=O)N3CCN(c4ccccc4)CC3)c2)cc1F,4.9,6.5,-0.2,0.3
COc1ccc(/C=C(/NC(=O)c2ccc(Br)cc2)C(=O)NCC(=O)O)cc1,9.4,-6.2,0.1,-0.6
O=c1cc2oc3cc(O)c(O)cc3c(-c3cccc(Cl)c3Cl)c-2cc1O,102.4*,11.4,-0.1,-1.1
Cc1ccc2c(c1)-c1nc3ccccc3cc1/C2=C\c1ccc(Br)cc1,10.5,-4.6,0.1,-0.7
CCC(C)C(=O)Nc1nc2c(s1)C(=O)CC(C(=O)N(C)C(C)C)C2 (stereo not drawn),8.0,-28.7,0.2,-1.5
